Compound activity from PubChem.
The list is not random: actives were taken first. Their share in the collection is about 3.5%.
FBW7 act = human FBW7 E3 ligase activation, primary screen; AlphaScreen FBW7–phospho-cyclin E peptide binding, activator screen; actives 0.13% (n = 650,000); normalized activity (activation), % at 26.1 µM; AID 1259310; in the data active = normalized activity above about 1.9%;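 note: purified mutant Fbw7 with reduced substrate affinity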
MITF primary = inhibitors of human MITF; actives 0.91% (n = 650,000); inhibition, % at 2.6 µM; O75030; AlphaScreen MITF homodimerization, bead proximity signal; in the data active = inhibition above about 50%;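 note: 0% = vehicle wells with protein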
Target sequence (O75030 whole entry, looked up): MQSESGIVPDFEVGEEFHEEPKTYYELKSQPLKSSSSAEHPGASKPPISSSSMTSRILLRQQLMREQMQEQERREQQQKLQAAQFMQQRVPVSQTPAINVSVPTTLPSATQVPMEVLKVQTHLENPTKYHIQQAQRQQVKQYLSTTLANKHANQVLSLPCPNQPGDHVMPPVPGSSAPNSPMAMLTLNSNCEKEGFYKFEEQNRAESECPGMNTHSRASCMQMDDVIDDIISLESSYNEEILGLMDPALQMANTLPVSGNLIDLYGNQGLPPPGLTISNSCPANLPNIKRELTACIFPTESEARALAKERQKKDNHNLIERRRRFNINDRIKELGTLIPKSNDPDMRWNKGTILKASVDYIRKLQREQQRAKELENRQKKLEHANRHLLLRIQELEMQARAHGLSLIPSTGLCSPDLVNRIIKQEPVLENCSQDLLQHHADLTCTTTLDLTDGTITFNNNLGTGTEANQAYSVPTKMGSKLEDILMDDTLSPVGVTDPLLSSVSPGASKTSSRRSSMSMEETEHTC
GPR151 activ = activates the human receptor GPR151 | PathHunter beta-arrestin GPR151 cells, luminescence | activation, % at 11.2 µM | Q8TDV0 | actives 1% (n = 650,000) | AID 1508602; in the data active = activation above about 4.9%;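 note: 0% = median of compound wells and 100% = cells with positive control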
TEAD-YAP inh = TEAD-YAP interaction inhibition; HEK-TIYL cells, TEAD-Gal4/YAP UAS-luciferase luminescence; inhibition, % at 9.12 µM; actives 1.4% (n = 640,000); AID 1259422; in the data active = inhibition above about 32%;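 note: 0% = median of test compound wells and 100% = reference inhibitor wells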
GPR151 conf act = human GPR151 activation, confirmation screen; shares compounds with GPR151 activ; GPR151 PathHunter beta-arrestin cells, luminescence, 90 min; % of EA-reagent control over plate median; activation, % at 11.2 µM; 6,700 tested, under 10 active;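 active = mean percent activation across replicates above the confirmation screen cutoff of 4.91%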
GPR119 ag = activates human GPR119 in a GPR151 counter-screen | shares compounds with GPR151 activ | GPR119 PathHunter beta-arrestin cells, luminescence, 90 min; 0 = compound-well median, 100 = enzyme-acceptor control | activation, % at 11.2 µM | actives 0.3% (n = 6,700);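 active = mean percent activation in the counterscreen above 29.09%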;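 note: counterscreen on off-target GPR119 to flag nonselective hits from the GPR151 activator screen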
* = called active by the depositor; · = not tested or not shown.

SMILES	FBW7 act	MITF primary	GPR151 activ	TEAD-YAP inh	GPR151 conf act	GPR119 ag
Cc1cccc(NC(=O)CC(C)S(=O)(=O)c2ccc3c(c2)SCC(=O)N3)c1C (centres undefined)	0	-2	5.8*	1	0	-1
CCCNC(=O)c1ccc2nc(-c3ccc(OC)cc3)sc2c1	0	5	11*	-19	-1	-5
N#C/C(=C\c1c(Oc2ccccc2)nc2ccccn2c1=O)C(=O)N1CCOCC1	0	-9	0	21	·	·
C(=N\Nc1nnnn1-c1ccccc1)/c1ccc2c(c1)OCO2	0	16	0	7	·	·
Cc1ccc(S(=O)(=O)n2c(SCC(=O)NCCc3ccccc3)nc3ccccc32)cc1	0	8	5.4*	-7	0	6
NC(=O)c1ccccc1NC(=O)/C=C/c1ccccc1	0	1	7.7*	-33	-1	-12
CCn1c(SC(C)C(=O)Nc2ccc(N)cc2)nnc1-c1cccc(C)c1 (centres undefined)	0	14	0	7	·	·
COCCCNC(=S)N1CCCC(c2nc3ccc(C)cc3[nH]2)C1 (centres undefined)	0	-10	5.2*	-22	0	-2
O=C(CCN1CCOCC1)c1sc(Cl)c(Cl)c1Cl	0	9	0	11	·	·
CC1=C(C(=O)Nc2ccccc2C)C(c2ccccc2)C(C#N)=C(SCC(=O)Nc2ccccc2C)N1 (centres undefined)	0	23	1	2	·	·
O=C(NCc1ccccc1)c1cc2cc([N+](=O)[O-])ccc2oc1=O	0	0	13*	-2	0	4
CCc1c(C)nc(-n2nc(C3CC3)cc2NC(=O)CCC2CCCC2)[nH]c1=O	0	-2	-1	2	·	·
O=C(NCc1ccc(F)cc1)c1ccc2nc(-c3cccs3)c(-c3cccs3)nc2c1	0	2	4.9*	11	0	3
COc1ccc(C2C=C(c3ccc(Cl)cc3)Nc3nc(CCCO)nn32)cc1 (centres undefined)	0	-1	6.1*	12	2	5
CCOc1ccccc1NC(=O)CN1CCC(C)CC1	0	-4	1	3	·	·
CCCCn1c(=O)c2oc3ccccc3c2n(CC(=O)Nc2c(C)cc(C)cc2C)c1=O	0	13	-1	5	·	·
Nc1ccc(Oc2ccc3ccccc3c2Cl)c(Cl)c1	1	10	2	-9	·	·
CCOc1cc(CN2CCCCC2C)ccc1OC (centres undefined)	0	10	0	-6	·	·
CCc1ccc(-c2cc(C(=O)N3CCCCC3)c3ccccc3n2)cc1	0	8	-1	-31	·	·
COC1COC(=O)[C@@H](C)NC(=O)C/C=C/[C@H](C)[C@@H](OC)COC(=O)C/C=C/[C@@H]1C (some centres undefined)	0	-3	1	·	·	·
O=C(Nc1ccccc1I)c1ccccc1[N+](=O)[O-]	0	8	1	3	·	·
FC(F)(F)c1cccc(NCc2cn3ccccc3n2)c1	0	1	0	-24	·	·
OC(COc1ccccc1)CN1C2=NCCN2c2ccccc21 (centres undefined)	0	-8	0	-2	·	·
O=C(NC1CCCCC1O)c1ccccc1C(F)(F)F (centres undefined)	0	16	9.2*	-5	0	-10
CSc1nsc(NC(=O)Cc2n[nH]c(=O)c3ccccc23)n1	0	-4	-1	-4	·	·
SMILES	FBW7 act	MITF primary	GPR151 activ	TEAD-YAP inh	GPR151 conf act	GPR119 ag
CCCc1cc(C(=O)Nc2sc(C)c(CC)c2C(N)=O)cs1	1	23	9.1*	-28	0	5
CCOC(=O)c1c(NC(=O)Nc2ccc(Cl)cc2)sc2c1CC(C)(C)OC2	0	-9	5.2*	-10	2	8
COc1cc(OC)nc(CSCC(=O)N2CCN(CC(=O)N3CCOCC3)CC2)n1	0	8	5.2*	1	0	-12
CCC(C)C1N=C2c3ccccc3N=C(SCc3cccc(F)c3)N2C1=O (centres undefined)	0	11	5.2*	-19	1	8
COCCCNC(=O)CCc1c(C)nc2cc(-c3ccccc3)nn2c1C	0	-1	5.3*	-3	0	-1
O=[N+]([O-])c1ccc(C(O)CNCCCN2CCOCC2)cc1 (centres undefined)	0	-1	7.0*	12	-1	-11
COc1cc(NC(=O)c2ccc3nc(-c4cccc(C(C)=O)c4)sc3c2)cc(OC)c1OC	0	7	13*	-27	1	2
CCC(C)NC(=O)c1cc(=O)[nH]c2ccc(Br)cc12 (centres undefined)	0	3	8.8*	8	3	33*
O=C(Nc1nc(-c2ccncc2)cs1)c1ccc(S(=O)(=O)N2CCCCC2)cc1	0	5	0	-2	·	·
COC(=O)c1ccccc1NC(=O)c1ccc(NC(=O)Cc2ccccc2)cc1	0	5	1	2	·	·
O=c1c2ccccc2nc(SCc2cccnc2)n1CCC1=CCCCC1	0	-7	2	4	·	·
CCNc1nc(OC)nc(Oc2ccc(C(=O)OCC)cc2)n1	1	11	-1	4	·	·
COc1cccc(CC2(C3CCN(Cc4ccccc4F)CC3)NC(=O)N(C)C2=O)c1 (centres undefined)	0	1	5.0*	8	1	4
CS(=O)(=O)c1ccc2nc(NC(=O)C3=COCCO3)sc2c1	0	10	-1	-13	·	·
Cc1ccccc1C(=O)NC(C)c1nnc2n1CCN(Cc1ccccc1F)CC2 (centres undefined)	0	6	-1	3	·	·
CC1(C)CC(=O)c2c(nc3ccc(Br)cc3c2N)C1	0	14	0	-6	·	·
C=CCNS(=O)(=O)c1cc(C(=O)Nc2ccc(OCC)cc2)ccc1F	0	7	5.7*	26	0	-1
CCCCCC(=O)Nc1ccc(N2CCN(CC)CC2)cc1	0	7	11*	-14	0	0
CCOc1ccc(/C(O)=C2/C(=O)C(=O)N(CCN(CC)CC)C2c2ccc(OC)c(OC)c2)cc1C (centres undefined)	0	0	6.6*	-10	0	-5
Cc1ccc(C)c(S(=O)(=O)NC(C)C(=O)Nc2ccc(Cl)c(Cl)c2)c1 (centres undefined)	0	2	5.9*	3	0	-7
COCC(=O)Nc1nc2ccc(OC)cc2s1	0	4	8.6*	-53	-2	-11
Cc1ccc(C(C(=O)NC(C)(C)C)N(C(=O)c2csnn2)c2ccc(Cl)cc2)o1 (centres undefined)	0	-3	0	0	·	·
COc1ccc2c(c1OC)C(=O)OC2Nc1cccc(NC(C)=O)c1 (centres undefined)	1	9	0	-2	·	·
Cc1ccc(OCC(=O)Nc2cccc(NC(=O)c3cccs3)c2)cc1	0	-2	0	-14	·	·
CC(C)c1ccc(N2C(=O)NC(=O)/C(=C/c3ccc(O)cc3)C2=O)cc1	0	12	-2	8	·	·
CSc1ccc(/C=N\NC(=O)CNc2ccc(C)cc2)cc1	0	6	5.8*	-3	0	-12
Cc1ccc([N+](=O)[O-])cc1-c1ccc(/C=C2/C(=O)NC(=O)N(Cc3ccco3)C2=O)o1	0	43	0	-3	·	·
